Measured values: PubChem BioAssay (EPA / NIEHS)
Calls of active or inactive are those of the source. The calls were made as follows: active = hit-call score of the fitted dose curve at least 0.9, where 1 is the maximum; inactive = score below 0.9.

Columns and labels:
[1] = ATG_CRE_CIS: Attagene CIS-FACTORIAL HepG2 Assay for human cAMP Responsive Element (CRE) binding protein 3 (AID 2282926); conditions: HepG2 CRE cis-reporter, Attagene multiplexed mRNA; actives raise or lower the signal
Outline: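 HepG2 cells transiently transfected with a multiplexed reporter library (CRE-driven unit among them) were dosed for 24 h. Reporter mRNA was quantified by RT-PCR, fluorescent labelling, HpaI digestion and capillary electrophoresis, with bidirectional fitting against DMSO baseline.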

[2] = ATG_CMV_CIS: Attagene CIS-FACTORIAL HepG2 Assay for human CMV (Internal Marker) (AID 2282928); conditions: HepG2 CMV promoter reporter, transcription factor profiling; actives raise or lower the signal;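 also: endpoint acts as a background internal control marker rather than a target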
Outline: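 HepG2 cells transiently transfected with multiple cis-regulated reporter units; 24 h compound exposure. Reporter mRNA quantified by RT-PCR, 6-FAM primer-extension labeling, HpaI digestion and capillary electrophoresis; bidirectional fitting against DMSO baseline.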

[3] = ATG_DR4_LXR_CIS: Attagene CIS-FACTORIAL HepG2 Assay for human Liver X Receptor (LXR), DR4 submotif (AID 2282929); conditions: HepG2 Attagene DR4 cis-reporter, mRNA transcription; actives raise or lower the signal
Outline: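 Endogenous factor activity at a DR4 cis-element is read as reporter mRNA in transiently transfected HepG2 cells. Exposure lasts 24 h; transcripts are amplified, fluorescently labelled and sized by capillary electrophoresis, with DMSO as baseline.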

[4] = target: Aryl hydrocarbon receptor (Homo sapiens) (UniProt P35869); assay: ATG_Ahr_CIS: Attagene CIS-FACTORIAL HepG2 Assay for human Aryl Hydrocarbon Receptor (Ahr) (AID 2282930); conditions: HepG2 AhR cis-factorial reporter transcription; actives raise or lower the signal
Chain of Aryl hydrocarbon receptor (Homo sapiens) (P35869 whole entry, looked up): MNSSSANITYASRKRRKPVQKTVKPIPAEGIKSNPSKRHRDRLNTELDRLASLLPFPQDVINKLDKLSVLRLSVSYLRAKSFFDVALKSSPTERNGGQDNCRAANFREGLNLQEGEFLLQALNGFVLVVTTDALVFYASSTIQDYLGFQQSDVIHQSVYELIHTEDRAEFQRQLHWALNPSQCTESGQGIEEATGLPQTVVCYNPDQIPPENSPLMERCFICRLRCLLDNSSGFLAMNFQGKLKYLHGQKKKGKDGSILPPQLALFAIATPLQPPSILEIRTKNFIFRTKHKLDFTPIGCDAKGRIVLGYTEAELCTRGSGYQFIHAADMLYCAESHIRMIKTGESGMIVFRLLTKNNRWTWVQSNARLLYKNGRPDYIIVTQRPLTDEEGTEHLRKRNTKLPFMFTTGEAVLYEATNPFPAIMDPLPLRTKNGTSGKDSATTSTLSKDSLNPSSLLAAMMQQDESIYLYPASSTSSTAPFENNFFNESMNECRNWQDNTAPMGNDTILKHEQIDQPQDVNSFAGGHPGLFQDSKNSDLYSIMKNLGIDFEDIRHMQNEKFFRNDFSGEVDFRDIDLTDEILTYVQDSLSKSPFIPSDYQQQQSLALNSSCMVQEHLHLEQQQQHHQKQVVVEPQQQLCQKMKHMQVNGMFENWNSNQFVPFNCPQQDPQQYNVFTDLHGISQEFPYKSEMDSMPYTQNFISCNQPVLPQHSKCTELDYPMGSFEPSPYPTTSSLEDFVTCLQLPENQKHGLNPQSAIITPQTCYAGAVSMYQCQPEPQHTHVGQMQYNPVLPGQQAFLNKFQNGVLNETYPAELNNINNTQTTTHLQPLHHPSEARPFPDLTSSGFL
Outline: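 Following 24 h of chemical dosing, transfected HepG2 liver cells with cis-driven reporter units were lysed for RNA; reporter mRNA was quantified via RT-PCR and capillary electrophoresis, and responses fitted bidirectionally from DMSO.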

[5] = ATG_AP_1_CIS: Attagene CIS-FACTORIAL HepG2 Assay for human Activator Protein 1 (AP-1) (AID 2282931); conditions: HepG2 Attagene cis-factorial AP-1 reporter mRNA; actives raise or lower the signal
Outline: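 Fluorescence of labelled PCR fragments separated by capillary electrophoresis gives reporter mRNA levels. HepG2 with transfected cis-regulated reporter units, 24 h exposure; DMSO serves as baseline for bidirectional curve fits.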

[6] = ATG_AP_2_CIS: Attagene CIS-FACTORIAL HepG2 Assay for human Activator Protein 2 (AP-2) (AID 2282932); conditions: HepG2 AP-2 cis-reporter, Attagene transcription factor profiling; actives raise or lower the signal
Outline: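 HepG2 cells were transiently transfected with multiple cis-promoter reporter transcription units and dosed for 24 h. Reporter mRNA was measured by RT-PCR with capillary electrophoresis fluorescence; bidirectional fits relative to DMSO baseline.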

[7] = ATG_BRE_CIS: Attagene CIS-FACTORIAL HepG2 Assay for human Bone Morphogenetic Protein (BMP) Response Element (BRE) (AID 2282933); conditions: HepG2 BMP response element reporter, Attagene transcription factor profiling; actives raise or lower the signal
Outline: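 Fluorescence-labelled reporter cDNA fragments, separated by capillary electrophoresis, gave the signal for this component of a 52-readout multiplex. HepG2 cells were transfected, exposed to chemicals for 24 h, and compared with DMSO using bidirectional fitting.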

[8] = target: Retinoic acid receptor alpha (Homo sapiens) (UniProt P10276); assay: ATG_DR5_RAR_CIS: Attagene CIS-FACTORIAL HepG2 Assay for human Retinoic Acid Receptor Alpha (RARE), DR5 submotif (AID 2282934); conditions: HepG2 Attagene cis-factorial RARE DR5 reporter, mRNA; actives raise or lower the signal;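 as to AC50: reporter responds to endogenous RAR alpha beta and gamma in HepG2 not RARA alone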
Chain of Retinoic acid receptor alpha (Homo sapiens) (P10276 whole entry, looked up): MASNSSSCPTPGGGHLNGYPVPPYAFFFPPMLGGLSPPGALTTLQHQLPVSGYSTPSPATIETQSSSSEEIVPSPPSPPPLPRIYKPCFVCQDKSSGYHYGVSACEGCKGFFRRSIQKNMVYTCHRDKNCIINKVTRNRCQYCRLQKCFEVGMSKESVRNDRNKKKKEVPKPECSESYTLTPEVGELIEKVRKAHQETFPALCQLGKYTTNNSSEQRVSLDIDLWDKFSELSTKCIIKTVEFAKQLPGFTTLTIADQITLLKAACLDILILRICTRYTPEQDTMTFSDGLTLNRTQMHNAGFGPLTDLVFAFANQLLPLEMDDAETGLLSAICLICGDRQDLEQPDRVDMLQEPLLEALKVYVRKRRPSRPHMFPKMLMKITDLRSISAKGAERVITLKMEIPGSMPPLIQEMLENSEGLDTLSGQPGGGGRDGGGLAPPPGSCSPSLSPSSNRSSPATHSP
Outline: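 Transfected HepG2 reporter cells are exposed to chemicals for 24 h. Then RNA is extracted and the DR5 element reporter transcript is measured by RT-PCR and capillary electrophoresis, with bidirectional curve fitting relative to DMSO.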

[9] = target: Transcription factor E2F1 (Homo sapiens) (UniProt Q01094); assay: ATG_E2F_CIS: Attagene CIS-FACTORIAL HepG2 Assay for human E2F Transcription Factor 1 (AID 2282935); conditions: HepG2 Attagene cis-reporter, E2F reporter RNA transcripts; actives raise or lower the signal
Chain of Transcription factor E2F1 (Homo sapiens) (Q01094 whole entry, looked up): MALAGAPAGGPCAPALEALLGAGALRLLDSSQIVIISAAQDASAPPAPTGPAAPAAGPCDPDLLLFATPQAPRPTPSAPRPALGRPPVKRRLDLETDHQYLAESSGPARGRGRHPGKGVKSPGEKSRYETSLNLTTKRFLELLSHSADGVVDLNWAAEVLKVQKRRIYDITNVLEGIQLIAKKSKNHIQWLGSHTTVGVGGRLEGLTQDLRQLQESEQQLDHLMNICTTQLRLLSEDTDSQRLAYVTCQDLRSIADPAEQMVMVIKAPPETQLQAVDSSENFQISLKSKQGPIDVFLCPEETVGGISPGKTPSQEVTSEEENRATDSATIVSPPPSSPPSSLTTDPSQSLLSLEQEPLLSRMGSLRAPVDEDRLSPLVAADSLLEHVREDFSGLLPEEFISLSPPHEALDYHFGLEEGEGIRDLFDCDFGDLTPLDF
Outline: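 HepG2 cells transiently transfected with multiplexed cis-element reporter units, dosed for 24 h. Reporter mRNA measured by RT-PCR, 6-FAM primer-extension labeling, HpaI digestion and capillary electrophoresis; bidirectional fit versus DMSO baseline.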

CCOC(=O)COC(=O)c1cc(Oc2ccc(C(F)(F)F)cc2Cl)ccc1[N+](=O)[O-]
outcome [1]: inactive | outcome [2]: inactive | AC50 [3]: 35.5 µM (active) | outcome [4]: inactive | outcome [5]: inactive | outcome [6]: inactive | outcome [7]: inactive | outcome [8]: inactive | outcome [9]: inactive

O=C(c1ccccc1)C(O)c1ccccc1 (stereo not given)
outcome [1]: inactive | outcome [2]: inactive | outcome [3]: inactive | outcome [4]: inactive | outcome [6]: inactive | outcome [7]: inactive | outcome [8]: inactive | outcome [9]: inactive

CCC(C)S (stereo not given)
outcome [1]: inactive | outcome [2]: inactive | outcome [3]: inactive | outcome [4]: inactive | outcome [5]: inactive | outcome [6]: inactive | outcome [7]: inactive | outcome [8]: inactive | outcome [9]: inactive

CC1=C(Br)C(=O)C(Br)=C/C1=C(/c1ccccc1S(=O)(=O)O)c1cc(Br)c(O)c(Br)c1C
outcome [1]: inactive | outcome [2]: inactive | outcome [3]: inactive | AC50 [4]: 51.1 µM (active) | outcome [5]: inactive | outcome [6]: inactive | outcome [7]: inactive | outcome [8]: inactive | outcome [9]: inactive

O=C(O)CCCCCCCCCCCC(=O)O
outcome [1]: inactive | outcome [2]: inactive | outcome [3]: inactive | outcome [4]: inactive | outcome [5]: inactive | outcome [6]: inactive | outcome [7]: inactive | outcome [8]: inactive | outcome [9]: inactive

CC(O)C1CCCCC1 (stereo not given)
outcome [1]: inactive | outcome [2]: inactive | outcome [3]: inactive | outcome [4]: inactive | outcome [6]: inactive | outcome [7]: inactive | outcome [8]: inactive | outcome [9]: inactive

COc1ccc(CCC(C)=O)cc1
outcome [1]: inactive | outcome [2]: inactive | outcome [3]: inactive | outcome [4]: inactive | outcome [5]: inactive | outcome [6]: inactive | outcome [7]: inactive | outcome [9]: inactive

CCCCOCC
outcome [1]: inactive | outcome [2]: inactive | outcome [3]: inactive | outcome [4]: inactive | outcome [5]: inactive | outcome [6]: inactive | outcome [7]: inactive | outcome [8]: inactive | outcome [9]: inactive

CS(=O)(=O)c1ccc(Cl)cc1
outcome [1]: inactive | outcome [2]: inactive | outcome [3]: inactive | outcome [4]: inactive | outcome [6]: inactive | outcome [7]: inactive | outcome [8]: inactive | outcome [9]: inactive

CC(C)CC(C)CC(O)CC(C)C (stereo not given)
outcome [1]: inactive | outcome [2]: inactive | outcome [3]: inactive | outcome [4]: inactive | outcome [5]: inactive | outcome [6]: inactive | outcome [7]: inactive | outcome [8]: inactive | outcome [9]: inactive

FC(F)(F)COCC(F)(F)F
outcome [1]: inactive | outcome [2]: inactive | outcome [3]: inactive | outcome [4]: inactive | outcome [5]: inactive | outcome [6]: inactive | outcome [7]: inactive | outcome [8]: inactive | outcome [9]: inactive

CC(C)(N=C=O)c1cccc(C(C)(C)N=C=O)c1
outcome [1]: inactive | outcome [2]: inactive | outcome [3]: inactive | outcome [4]: inactive | outcome [5]: inactive | outcome [6]: inactive | outcome [7]: inactive | outcome [8]: inactive | outcome [9]: inactive

Cc1ccc(N)c(S(=O)(=O)O)c1
outcome [1]: inactive | outcome [2]: inactive | outcome [3]: inactive | outcome [4]: inactive | outcome [5]: inactive | outcome [6]: inactive | outcome [7]: inactive | outcome [8]: inactive | outcome [9]: inactive

CCOC(=O)CCc1ccccc1
outcome [1]: inactive | outcome [2]: inactive | outcome [3]: inactive | outcome [4]: inactive | outcome [5]: inactive | outcome [6]: inactive | outcome [7]: inactive | outcome [8]: inactive | outcome [9]: inactive

CC(=O)C1(C)CC2=C(CCCC2(C)C)CC1C (stereo not given)
outcome [1]: inactive | AC50 [2]: 76.8 µM (active) | AC50 [3]: 179 µM (active) | AC50 [4]: 126 µM (active) | AC50 [5]: 93.3 µM (active) | AC50 [6]: 76.1 µM (active) | AC50 [8]: 100 µM (active) | outcome [9]: inactive

CCCCCCCCCC(C)C=O (stereo not given)
outcome [1]: inactive | outcome [2]: inactive | outcome [3]: inactive | outcome [4]: inactive | outcome [5]: inactive | outcome [6]: inactive | outcome [7]: inactive | outcome [8]: inactive | outcome [9]: inactive

CC1(C)CCC[C@]2(C)[C@H]3CCO[C@]3(C)CC[C@@H]12
outcome [1]: inactive | outcome [2]: inactive | outcome [3]: inactive | outcome [4]: inactive | AC50 [5]: 151 µM (active) | outcome [6]: inactive | outcome [8]: inactive | outcome [9]: inactive

CCCCC(CC)COC(C)=O (stereo not given)
outcome [1]: inactive | outcome [3]: inactive | outcome [4]: inactive | outcome [5]: inactive | outcome [6]: inactive | outcome [7]: inactive | outcome [9]: inactive

COCCc1ccc(OCC(O)CNC(C)C)cc1 (stereo not given)
outcome [1]: inactive | outcome [3]: inactive | outcome [4]: inactive | outcome [5]: inactive | outcome [6]: inactive | outcome [7]: inactive | outcome [8]: inactive | outcome [9]: inactive

N#Cc1cscn1
outcome [1]: inactive | outcome [2]: inactive | outcome [3]: inactive | AC50 [4]: 34.7 µM (active) | outcome [5]: inactive | outcome [6]: inactive | outcome [7]: inactive | outcome [8]: inactive | outcome [9]: inactive

N#Cc1ccc(CC(=O)c2cccc(C(F)(F)F)c2)cc1
outcome [1]: inactive | outcome [3]: inactive | outcome [4]: inactive | outcome [6]: inactive | AC50 [7]: 128 µM (active) | outcome [8]: inactive | outcome [9]: inactive

CC(C)=CCCC(C)CC(=O)O (stereo not given)
outcome [1]: inactive | outcome [2]: inactive | outcome [3]: inactive | outcome [4]: inactive | outcome [5]: inactive | outcome [6]: inactive | outcome [7]: inactive | outcome [8]: inactive | outcome [9]: inactive

CCCC(=O)c1ccccc1
outcome [1]: inactive | outcome [2]: inactive | outcome [3]: inactive | outcome [4]: inactive | outcome [5]: inactive | outcome [6]: inactive | outcome [7]: inactive | outcome [9]: inactive

CCOCCOCCOCC
outcome [1]: inactive | outcome [2]: inactive | outcome [3]: inactive | outcome [4]: inactive | outcome [5]: inactive | outcome [6]: inactive | outcome [7]: inactive | outcome [9]: inactive

CCCCSCCCC
outcome [1]: inactive | outcome [2]: inactive | outcome [3]: inactive | outcome [4]: inactive | outcome [5]: inactive | outcome [6]: inactive | outcome [7]: inactive | outcome [9]: inactive

C=C(C)[C@@H]1CC=C(C)C(=O)C1
outcome [1]: inactive | outcome [2]: inactive | outcome [3]: inactive | outcome [4]: inactive | outcome [5]: inactive | outcome [6]: inactive | outcome [7]: inactive | outcome [9]: inactive

CCN(CCC#N)c1ccc(N=Nc2ccc([N+](=O)[O-])cc2)cc1
outcome [1]: inactive | outcome [2]: inactive | outcome [3]: inactive | outcome [4]: inactive | outcome [5]: inactive | outcome [6]: inactive | outcome [7]: inactive | outcome [8]: inactive | outcome [9]: inactive

CCCC(C)C(O)CC (stereo not given)
outcome [1]: inactive | outcome [2]: inactive | outcome [3]: inactive | outcome [4]: inactive | outcome [5]: inactive | outcome [6]: inactive | outcome [7]: inactive | outcome [8]: inactive | outcome [9]: inactive

COc1ccccc1[N+](=O)[O-]
outcome [1]: inactive | outcome [2]: inactive | outcome [3]: inactive | outcome [4]: inactive | outcome [5]: inactive | outcome [6]: inactive | outcome [7]: inactive | outcome [8]: inactive | outcome [9]: inactive

O=C(O)c1cccnc1C(=O)O
outcome [1]: inactive | outcome [2]: inactive | outcome [3]: inactive | outcome [4]: inactive | outcome [6]: inactive | outcome [7]: inactive | outcome [8]: inactive | outcome [9]: inactive

CC(=O)O[C@@H]1CC2CCC1(C)C2(C)C (stereo not given in full)
outcome [1]: inactive | outcome [2]: inactive | outcome [3]: inactive | outcome [4]: inactive | outcome [5]: inactive | outcome [6]: inactive | outcome [7]: inactive | outcome [8]: inactive | outcome [9]: inactive

O=C1NC2NC(=O)NC2N1 (stereo not given)
outcome [1]: inactive | outcome [2]: inactive | outcome [3]: inactive | outcome [4]: inactive | outcome [5]: inactive | outcome [6]: inactive | outcome [7]: inactive | outcome [8]: inactive | outcome [9]: inactive

OC[C@H]1O[C@@H](Oc2ccc(O)cc2)[C@H](O)[C@@H](O)[C@@H]1O
outcome [1]: inactive | outcome [2]: inactive | outcome [3]: inactive | outcome [4]: inactive | outcome [5]: inactive | outcome [6]: inactive | outcome [7]: inactive | outcome [8]: inactive | outcome [9]: inactive

CCOC(=O)C(C#N)=C(c1ccccc1)c1ccccc1
AC50 [1]: 63 µM (active) | outcome [2]: inactive | AC50 [3]: 29.6 µM (active) | outcome [4]: inactive | AC50 [5]: 178 µM (active) | outcome [6]: inactive | AC50 [7]: 125 µM (active) | outcome [8]: inactive | outcome [9]: inactive
